Screens as filed in PubChem.
This is one part of a sample in which hits are shown more often than they occur.
GLA inh pH 4.5 = qHTS Assay for Inhibitors of Human alpha-Galactosidase at pH 4.5 | 230,000 tested, under 10 active | Alpha-galactosidase A (Homo sapiens), P06280 | activity change, negative = inhibition, % at 105 µM | purified enzyme, 4-MU-alpha-Gal fluorescence, pH 4.5
Menin MLL FP TR = qHTS Assay for Inhibitors Targeting the Menin-MLL Interaction in MLL Related Leukemias: Competition With Texas Red Labeled MLL-derived Mutant Peptide | O00255 | Menin + Texas Red MLL mutant peptide, fluorescence polarization | AID 1768, 2009 | Potency, µM (doses to about 61.6 µM), actives largely listed as inhibitors | actives 0.23% (n = 270,000); active = well fitted inhibition curve with a large enough effect in the polarisation, with a control signal flat, not every such curve was filed as active; inconclusive = small, poorly fitted or top-dose-only effect, or effect the other way, or a change in a side signal; inactive = no such curve, though single readings can be large or run the other way; the % refers to the polarisation
CXXC DNA block = qHTS Fluorescence Polarization Assay for Inhibitors of MLL CXXC domain - DNA interaction; Histone-lysine N-methyltransferase 2A (Homo sapiens), Q03164; MLL-CXXC / FITC-HOXA9 DNA fluorescence polarization; Potency, µM (titrated, usually from 115 µM), hits mostly inhibitors; actives 0.037% (n = 290,000); AID 2662, 2010; active = well fitted inhibition curve with a large enough effect in the polarisation, with a control signal flat, not every such curve was filed as active; inconclusive = small, poorly fitted or top-dose-only effect, or effect the other way, or a change in a side signal; inactive = no such curve, though single readings can be large or run the other way; the % refers to the polarisation
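Purified MLL-CXXC (added from a 7 uM solution) was preincubated 5 min at ambient with pinned compounds in 50 mM Tris-HCl pH 7.5, 50 mM NaCl, 1 mM DTT, 0.05% BSA. Fluorescein-labeled HOX-A9 DNA (50 nM solution) followed, 30 min, then polarization read.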
Integrin act MD = qHTS for Activators of Integrin-Mediated Alleviation for Muscular Dystrophy. alpha7betagal myoblasts, beta-gal FDG fluorescence, 48 h. Potency, µM (titrated, usually from 38.3 µM), usual class: activators. actives 0.064% (n = 350,000); also: nearly all actives have a fitted effect of over 60% in size
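Alpha7betagal+/- myoblasts (passage 13) were plated 16-24 hr, then exposed to compounds (1:260 dilution of DMSO stock) for 48 hours at 37C. After MPER lysis, β-galactosidase reporter activity was read as FDG fluorescence (ex 480/em 540) after 30 minutes.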
Menin-MLL FL inh = qHTS Assay for Inhibitors Targeting the Menin-MLL Interaction in MLL Related Leukemias: Competition With Fluorescein Labeled MLL-derived Peptide. FP activity change, % at 61.4 µM. AID 1766, 2009. Fluorescence polarization, fluorescein-MLL peptide displacement from menin. 290,000 tested, under 10 active; active = well fitted curve in the direction sought with a large enough effect in the polarisation, not every such curve was filed as active; inconclusive = small, poorly fitted or top-dose-only effect, or effect the other way, or a change in a side signal; inactive = no such curve, though single readings can be large or run the other way; the % refers to the polarisation
GLA spleen mod = qHTS Assay for Inhibitors and Activators of Human alpha-Galactosidase From Spleen Homogenate | Potency, µM (highest dose often 80 µM), usual class: inhibitors | actives 0.008% (n = 240,000) | Alpha-galactosidase A (Homo sapiens), P06280 | human spleen homogenate, 4MU-alpha-Gal fluorescence, 40 min
Target sequence (P06280 32-429 limits assumed): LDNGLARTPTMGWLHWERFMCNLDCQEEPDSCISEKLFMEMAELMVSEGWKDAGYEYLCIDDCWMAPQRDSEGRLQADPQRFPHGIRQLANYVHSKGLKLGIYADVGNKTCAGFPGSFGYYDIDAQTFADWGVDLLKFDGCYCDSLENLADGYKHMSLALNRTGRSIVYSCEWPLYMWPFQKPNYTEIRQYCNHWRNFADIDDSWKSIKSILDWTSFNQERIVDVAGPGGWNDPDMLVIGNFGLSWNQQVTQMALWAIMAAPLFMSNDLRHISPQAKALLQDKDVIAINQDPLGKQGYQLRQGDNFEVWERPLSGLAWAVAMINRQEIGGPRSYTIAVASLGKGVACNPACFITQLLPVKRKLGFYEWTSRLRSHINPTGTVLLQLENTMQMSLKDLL
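Fluorogenic readout (Ex 365/Em 440 nm) of 4-methylumbelliferone released from 1 mM 4-MU-alpha-galactoside by spleen homogenate, 40 min at 37C, pH 5.0. Data normalized to no-enzyme and enzyme controls; Hill-equation AC50 from compound titrations.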
Hits are given with their value; n = inactive; u = inconclusive; x = no result given; [ ] = remark or other dose. Unless noted, calls follow the shape of the dose curve; as a rule, active = well fitted curve in the direction sought with a large enough effect; inconclusive = small, poorly fitted or top-dose-only effect, or another doubt; inactive = no such curve, though single readings can be large; an effect the other way counts as inactive or inconclusive.

SMILES	GLA inh pH 4.5	Menin MLL FP TR	CXXC DNA block	Integrin act MD	Menin-MLL FL inh	GLA spleen mod
Cc1cc(C(=O)NN=C(Cc2ccccc2)Cc2ccccc2)c(C)o1	n	n	n	n	n	n
N#Cc1ccc(Sc2nc3ccccc3[nH]2)cc1C#N	n	n	n	10µM	n	n
O=C(CSc1nnc(C2CC2)n1C1CC1)c1cccs1	x	x	x	10µM	x	x
CCCCCCn1cc(C(=O)O)c(=O)c2ccccc21	n	n	n	n	n	n
Cn1nc(C(=O)N2CCN(c3ccc([N+](=O)[O-])cc3)CC2)c2c1-c1ccccc1S(=O)(=O)C2	x	25µM	n	n	n	x
O=C(NNC(=O)c1cc2cc3ccccc3nc2s1)c1cccc(Cl)c1	n	u	n	n	n	n
COc1ccc(-c2cc(=O)c(C(=O)c3ccc(C)cc3)n[nH]2)cc1	n	n	n	n	n	40µM
Clc1ccc(Oc2ncnc3oc(-c4ccccc4)cc23)cc1	n	10µM	n	n	n	n
CC(C)c1ccc2c(c1)CCC1C(C)(CN)CCCC21C (stereo unspecified)	n	20µM	n	n	n	n
COCCN1C=C(C(=O)OC)C(c2ccccc2Cl)C(C(=O)OC)=C1	u	n	n	8.9µM	n	u
CCCSS/C(CCO)=C(/C)N(C=O)Cc1cnc(C)nc1N	x	n	n	x	n	x
CC(=O)Oc1ccc(-c2csnn2)cc1	n	n	n	n	n	n
CC(C)C[C@@H](NC(=O)[C@H](Cc1ccccc1)NC(=O)c1cnccn1)B(O)O	x	n	n	x	n	x
COc1ccc(NC(=O)c2cccc(N3C(=O)c4ccc(C(=O)Nc5ccc(OC)c(O)c5)cc4C3=O)c2)cc1O	x	x	n	4.5µM	x	x
COc1ccc(NC(=O)c2cc(=O)[nH]c3ccccc23)cc1	x	n	n	n	n	x
CCOc1ccc(/C=C2/SC(=O)NC2=S)cc1	n	u	n	n	u	n
CCCCCCCCCCCCCCCCn1cc[n+](Cc2ccccc2)c1C	x	22µM	x	x	n	n
OCC1OC(C#Cc2ccccc2)C=CC1OCc1ccccc1 (stereo unspecified)	x	n[11.7 µM]	x	x	n[11.7 µM]	n[17.5 µM]
CNC(=O)Cn1ncc2c(C)n(Cc3ccc(C)cc3)c(C)c2c1=O	n	n	n	n	n	n
C[C@@H]1O[C@H]2C3=C(C(=O)[C@H]4O[C@@H]4[C@H]3O)[C@@H]1[C@@H]1[C@@H](C)OC=C3[C@H](O)[C@H]4O[C@@H]4/C(=N\OCc4ccccc4)[C@]312	x	n[11.7 µM]	x	x	n[11.7 µM]	n[17.5 µM]
Cc1ccccc1Oc1ncnc2oc(-c3ccccc3)cc12	n	n	n	n	n	n
O=C(NNC(=O)c1cc2cc3ccccc3nc2s1)c1ccc(F)cc1	u	3.2µM	n	n	n	n
C/C(=N\NC(=O)c1cc(C)oc1C)c1ccc2ccccc2c1	x	n	n	8.9µM	n	x
COc1ccc(C2=Nn3c(nnc3-c3ccccc3C)SC2)cc1	x	n	x	x	n	n
Cc1ccc(-c2csnn2)cc1	n	x	n	10µM	n	n
SMILES	GLA inh pH 4.5	Menin MLL FP TR	CXXC DNA block	Integrin act MD	Menin-MLL FL inh	GLA spleen mod
Nc1ccc2oc(=O)ccc2c1I	x	n	x	x	n	n
CO/N=C(/C(=O)N[C@@H]1C(=O)N2C(C(=O)O)=C(C[n+]3ccc(N)n3CCO)CS[C@H]12)c1csc(N)n1	x	n	n	x	n	x
CSc1ncccc1C(=O)OCC(=O)c1cc(C)n(C)c1C	x	x	x	10µM	x	x
O=C(N/N=C\c1cn(-c2ccccc2)nc1-c1ccccc1)c1ccc2c(c1)OCO2	n	25µM	n	n	n	n
CCCCN(CC)CCNC(=O)c1cc2c(-c3ccc(Cl)cc3)nn(C)c2s1	x	18µM	n	n	n	x
COc1ccc(NCc2cc(=O)[nH]c3ccccc23)cc1	x	40µM	n	n	n	x
Cc1cc(N2CCCC2)ccc1/C=C1/C(=O)N(C)C(=S)N1C	n	22µM	u	n	u	n
Cn1nc(C(=O)N2CCN(c3ccc(Cl)cc3)CC2)c2c1-c1ccccc1S(=O)(=O)C2	x	x	n	n	x	x
N#CC1(C#N)COC23CCCCC2C1(C#N)C(=N)O3 (stereo unspecified)	n	28µM	n	n	u	n
COc1ccc(N(C(=O)c2snc(C(N)=O)c2N)C(C(=O)NC2CCCC2)c2ccc(OC)c(OC)c2)cc1 (stereo unspecified)	x	n	n	n	n	x
CCCN1CCCc2ccccc21	n	25µM	n	n	n	n
CC(C)NC(=O)CN1CCN(C(=O)CCl)CC1	n	n	n	7.1µM	n	n
CCOc1ccc(N=C2NC(=O)S/C2=C\c2ccc(N(C)C)cc2)cc1	n	32µM	n	n	u	n
C=CCNC(=O)N1CCc2nc(CCCC)c3c(c2C1)CO[C@@H](C)C3	n	n[11.7 µM]	x	x	n[11.7 µM]	n[17.5 µM]
CC(=O)c1cccc(S(=O)(=O)N2CCCC(c3nc4c(nnn4Cc4cccc(Cl)c4)c(=O)[nH]3)C2)c1 (stereo unspecified)	x	n	n	n	n	x
CN(C)C1(CN=Cc2cc(Cl)cc([N+](=O)[O-])c2O)CCCCC1	x	u	n	8.9µM	n	x
O=C(/C=C/c1ccc(O)c(O)c1)c1ccc(O)cc1O	x	n	x	x	n	n
CCOC(=O)c1sc(NC(=O)CN2C(=O)c3cccc4cccc(c34)C2=O)nc1C	n	4µM	n	n	n	n
Cc1c2cnn(CC(=O)Nc3c(F)c(F)cc(F)c3F)c(=O)c2c(C)n1Cc1ccccc1F	n	13µM	n	n	u	n
COC(=O)C1=C(C(=O)OC)[C@@H]2Nc3ccccc3[C@@]23C[C@@H](C(=O)OC)N(S(=O)(=O)c2ccc(C#N)cc2)C3=N1	n	n[11.7 µM]	x	x	n[11.7 µM]	n[17.5 µM]
COCCN1C=C(C(=O)OC)C(c2cc(Br)c(OC)c(OC)c2)C(C(=O)OC)=C1	u	n	n	n	n	u
CCOC(=O)CCN1C(=O)[C@H]2[C@H]3[C@H](O)[C@H](O)C/C(=N/O[C@@H]4O[C@@H](COC(C)=O)[C@@H](OC(C)=O)[C@@H](OC(C)=O)[C@H]4OC(C)=O)[C@@H]3CC[C@@H]2C1=O	x	n[11.7 µM]	x	x	n[11.7 µM]	n[17.5 µM]
NC(=O)SCC(=O)Nc1cccc(Cl)c1	n	22µM	n	n	n	n
CN=C1C=CC(=C(c2ccc(N(C)C)cc2)c2ccc(N(C)C)cc2)C=C1	x	u	n	x	n	x
COc1cc(/C=C2\CC(C(C)(C)C)C/C(=C\c3cc(OC)c(OC)c(OC)c3)C2=O)cc(OC)c1OC (stereo unspecified)	x	7.9µM	u	n	n	x
